# Source: PubChem BioAssay (NCI)
# “And” between values parts separate entries of the source, which are not always exact repeats. Identical values can stand only once. This is part of a sample that, as a whole, favours compounds with a hit. Of some 83,000 tested, about 20% had one in any assay.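 The test compound was applied at a single concentration to cells in 96-well plates for 48 hours, and percent growth was recorded.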 Unmarked numbers belong to inactive results. The source made the active and inactive calls. How the source made its calls: active means growth percent below 10; inactive means the rest.
# Legend:
# Experiment in all cases: NCI-60 one-dose screen, 48 h (100 = growth as untreated, 0 = no growth, -100 = all killed)
# Conditions in all cases: 10 µM unless noted
# SK-MEL-2 melanoma = system: SK-MEL-2 melanoma
# EKVX NSCLC = system: EKVX NSCLC
# SN12C renal = system: SN12C renal
# UO-31 renal = system: UO-31 renal
# TK-10 renal = system: TK-10 renal
# ACHN renal = system: ACHN renal
# CAKI-1 renal = system: CAKI-1 renal
# A498 renal = system: A498 renal
# CCRF-CEM leukemia = system: CCRF-CEM leukemia
# MOLT-4 leukemia = system: MOLT-4 leukemia
# SR leukemia = system: SR leukemia
# RPMI-8226 leukemia = system: RPMI-8226 leukemia
# OVCAR-8 ovarian = system: OVCAR-8 ovarian
# OVCAR-5 ovarian = system: OVCAR-5 ovarian
# OVCAR-4 ovarian = system: OVCAR-4 ovarian
# IGROV1 ovarian = system: IGROV1 ovarian
# OVCAR-3 ovarian = system: OVCAR-3 ovarian
# HS 578T breast = system: HS 578T breast
# NCI/ADR-RES ovarian = system: NCI/ADR-RES ovarian
# SK-OV-3 ovarian = system: SK-OV-3 ovarian
SMILES,growth (SK-MEL-2 melanoma),growth (EKVX NSCLC),growth (SN12C renal),growth (UO-31 renal),growth (TK-10 renal),growth (ACHN renal),growth (CAKI-1 renal),growth (A498 renal),growth (CCRF-CEM leukemia),growth (MOLT-4 leukemia),growth (SR leukemia),growth (RPMI-8226 leukemia),growth (OVCAR-8 ovarian),growth (OVCAR-5 ovarian),growth (OVCAR-4 ovarian),growth (IGROV1 ovarian),growth (OVCAR-3 ovarian),growth (HS 578T breast),growth (NCI/ADR-RES ovarian),growth (SK-OV-3 ovarian) [%]
Cc1nonc1-c1ccc2c(c1)OCO2,113% and 100%,90% and 104%,109% and 103%,95.2% and 96.6%,105% and 121%,109% and 107%,82.2% and 103%,166%,86.9% and 94.1%,94.8%,104%,94.1% and 91.7%,98.2% and 96.7%,111% and 121%,108% and 97.2%,108% and 116%,101% and 105%,107% and 145%,97.7%,
CCCCCCCCCCCCCCCCCCOc1cccc(CC(=O)OCC[N+](CC)(CC)CC)c1,84%,77.7%,42.8%,86.4%,67.5%,90%,62.7%,89.3%,32.5%,72%,53%,35.4%,41.4%,71.3%,27.6%,37.1%,77.7%,60.8%,103%,
CCCCCCCCN(CCCCCCCC)CC(O)c1cc(Cl)ccc1OC (stereo unspecified),80.1%,59.9%,75.4%,52.3%,96.4%,71.5%,62.3%,54.8%,92.8%,79.3%,14.5%,41.5%,87.9%,72.6%,66.9%,84.9%,91.9%,69.1%,82.6%,
NS(=O)(=O)c1ccc(C(=O)N=Nc2c(O)[nH]c3c(F)cccc23)cc1,104%,102%,97.1%,76.4%,107%,97.3%,93.2%,104%,102%,124%,103%,106%,96.7%,99.8%,102%,99.5%,117%,103%,100%,
COc1ccc(NC(=O)Nc2ccccc2CNc2nc(Nc3ccc(OCCN4CCCC4)cc3)ncc2Cl)cc1,-20.2% (active),55.4%,-44.2% (active),-86% (active),1.49% (active),-94.7% (active),-79.1% (active),51.9%,1.9% (active),1.79% (active),11.6%,-18.5% (active),-18.2% (active),21.1%,-74.3% (active),24.3%,-83.8% (active),-67.7% (active),6.48% (active),
COc1cc(/C=C(/c2ccccc2)[N+](=O)[O-])c(OC)c2c1OCO2,-23% (active),-10.5% (active),-39% (active),-100% (active),-88.1% (active),-70.1% (active),-65.2% (active),-14% (active),-6.26% (active),-10.5% (active),-18.9% (active),,-1.64% (active),-36.7% (active),-25.9% (active),-41.8% (active),-97.4% (active),31%,10.7%,63
C=C1C(=O)O[C@H]2[C@H]1CC/C(COC(=O)NCc1ccc(Cn3c(=O)sn(CCCI)c3=O)cc1)=C\CC[C@@]1(C)O[C@@H]21,68.5%,91.7%,2.19% (active),-30.1% (active),0.113% (active),16.2%,33.7%,105%,-9.69% (active),9.74% (active),8.4% (active),,37.7%,71.1%,17.7%,-0.0888% (active),-33.4% (active),78.4%,102%,101
CN(C)C1CCN(C(=O)c2ccc(NC(=O)Nc3ccc(-c4nc(N5CCOCC5)c5cccn5n4)cc3)cc2)CC1,-7.66% (active),-15% (active),4.15% (active),8.27% (active),-20.9% (active),2.19% (active),69.6%,-54.9% (active),10.5%,0.188% (active),8.47% (active),-20.8% (active),-0.587% (active),-0.314% (active),-26.9% (active),-26.4% (active),-12% (active),-32.6% (active),85.1%,
Cn1c(=O)c2c(nc(Nc3cc(=O)[nH]c(=O)[nH]3)n2Cc2ccccc2)n(C)c1=O,-2.98% (active),90%,95.2%,79.5%,14.3%,100%,37.9%,-13.8% (active),95.1%,92.7%,90.7%,87.9%,7.39% (active),96.9%,52.4%,89.4%,0.369% (active),-16.6% (active),99.7%,
COc1cc(-c2nc3occn3c2-c2ccnc(NCCCNS(=O)(=O)c3ccc(O)cc3)n2)ccc1F,28.4%,104%,95.8%,105%,133%,86.3%,92.6%,104%,75.4%,101%,74.2%,97%,98.4%,138%,129%,97.8%,117%,93%,104%,
Fc1ccc(NC(c2ccc(F)cc2)C2CCN(CCCCc3ccccc3)CC2)cc1 (stereo unspecified),69.6%,52.9%,29%,38.8%,49%,53.8%,49.1%,17.2%,8.3% (active),4.36% (active),-40.5% (active),,-21.9% (active),59.1%,50.6%,55.9%,34%,71.7%,49.5%,64.6
Cc1cccc(Cc2cnc(NC(=O)CCCOc3ccc(Cl)cc3)s2)c1,67.2%,41.4%,34.9%,19%,38.3%,12.1%,27.1%,-2.46% (active),,40.1%,18.4%,22.9%,37.6%,36.2%,31.3%,39.1%,7.26% (active),21.4%,32.3%,36.4
CCN1C(=O)/C(=c2\sc3n(c2=O)C2C(NN=3)N(CC)C(=O)N2CC)c2ccccc21 (stereo unspecified),60.1%,65%,29.1%,51.2%,76.6%,38.5%,45.7%,-25.4% (active),,26.6%,15.3%,50.8%,31.8%,54.2%,49.5%,29%,-19% (active),24.4%,5.59% (active),54.5
CCOC(=O)CCCn1c(-c2ccccc2)cc(-c2ccccc2)c(C#N)c1=O,94.8%,93.4%,84.6%,71.5%,113%,94.7%,57.3%,25.7%,88.4%,82.1%,63.7%,,85.6%,99.5%,94.8%,77.2%,103%,67.8%,72%,100
